Hit rate of the full screen: of about 5,500 compounds, about 2,000 (36%) were called active. Not shown: some 18% with an inconclusive outcome. No stated cut-off is given here; in the data, active means normalized growth mostly below about 0.91 (no sharp cut-off); inconclusive means no clear call, values can overlap the other calls; inactive means mostly above about 0.92. This is one part of the list.
Test: chemical genetic growth profiling, strain panel (AID 1159580);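 further: tested at 20 µM; growth read once vehicle control cultures reached saturation at 30 °C; 1 = growth at the plate median or of vehicle wells; lower values mean less growth of the strain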
Details: growth OD
[1] = S. cerevisiae deletion strains, locus YDR150W, strain NUM1, hits give low values
[2] = S. cerevisiae deletion strains, locus YMR263W, strain SAP30, hits give low values
[3] = S. cerevisiae deletion strains, locus YPL055C, strain LGE1, hits give low values
[4] = S. cerevisiae deletion strains, locus YPL241C, strain CIN2, hits give low values

Measured: normalized growth

NCC(O)C1CCCCCCC1 (configuration not stated)
inactive: S. cerevisiae deletion strains, locus YAL040C, strain CLN3, hits give low values 1.01 | S. cerevisiae deletion strains, locus YCL061C, strain MRC1 (second series), hits give low values 1.01 | [1] 0.995 | S. cerevisiae deletion strains, locus YDR363W, strain ESC2, hits give low values 0.994 | S. cerevisiae deletion strains, locus YER002W, strain NOP16, hits give low values 0.999 | [2] 0.999 | S. cerevisiae deletion strains, locus YNL175C, strain NOP13, hits give low values 1.01 | S. cerevisiae deletion strains, locus YNL197C, strain WHI3, hits give low values 1.01 | S. cerevisiae deletion strains, locus YNL224C, strain SQS1, hits give low values 1 | S. cerevisiae deletion strains, locus YOR083W, strain WHI5 (second series), hits give low values 1.04 | [3] 0.992 | [4] 1

COc1ccc(CN2C(=O)CSC2c2ccccn2)cc1 (configuration not stated)
inactive: S. cerevisiae deletion strains, locus YAL013W, strain DEP1, hits give low values 1.01 | S. cerevisiae deletion strains, locus YBR229C, strain ROT2, hits give low values 0.995 | S. cerevisiae deletion strains, locus YCL061C, strain MRC1, hits give low values 0.977 | S. cerevisiae deletion strains, locus YDL101C, strain DUN1, hits give low values 1.01 | S. cerevisiae deletion strains, locus YDL134C, strain PPH21, hits give low values 1 | [1] 1.01 | S. cerevisiae deletion strains, locus YEL061C, strain CIN8, hits give low values 1.01 | S. cerevisiae deletion strains, locus YGR078C, strain PAC10, hits give low values 1.01 | S. cerevisiae deletion strains, locus YHR030C, strain SLT2, hits give low values 0.998 | S. cerevisiae deletion strains, locus YHR087W, strain rtc3, hits give low values 1.01 | S. cerevisiae deletion strains, locus YJL187C, strain SWE1, hits give low values 0.989 | S. cerevisiae deletion strains, locus YJR043C, strain POL32, hits give low values 0.995 | S. cerevisiae deletion strains, locus YJR075W, strain HOC1, hits give low values 1.01 | S. cerevisiae deletion strains, locus YKL190W, strain CNB1, hits give low values 1 | S. cerevisiae deletion strains, locus YLR039C, strain RIC1, hits give low values 0.97 | S. cerevisiae deletion strains, locus YLR058C, strain SHM2 (second series), hits give low values 0.991 | S. cerevisiae deletion strains, locus YLR085C, strain ARP6, hits give low values 0.971 | S. cerevisiae deletion strains, locus YLR262C, strain YPT6, hits give low values 0.953 | S. cerevisiae deletion strains, locus YML094W, strain GIM5, hits give low values 1.02 | S. cerevisiae deletion strains, locus YMR219W, strain ESC1, hits give low values 0.993 | [2] 0.993 | S. cerevisiae deletion strains, locus YNL153C, strain GIM3, hits give low values 0.999 | S. cerevisiae deletion strains, locus YNL298W, strain CLA4 (second series), hits give low values 0.994 | S. cerevisiae deletion strains, locus YNL322C, strain KRE1, hits give low values 1 | S. cerevisiae deletion strains, locus YNR030W, strain Alg12, hits give low values 1 | S. cerevisiae deletion strains, locus YOL006C, strain TOP1, hits give low values 0.988 | [3] 1 | [4] 1.07 | S. cerevisiae deletion strains, locus YPR135W, strain CTF4, hits give low values 0.985 | S. cerevisiae strains, strain wild type, hits give low values 1
